# From PubChem BioAssay AID1259343 (VanderVen Lab, College of Veterinary Medicine, Cornell …, 2017)
# Among all 6,200 compounds or so, about 2,900 (47%) were called active. No stated cut-off is given here; in the data, active means inhibition above about 50%; inactive means the rest. The set was probably picked from earlier hits. Some of the results follow.
# Test: Mycobacterium tuberculosis growth inhibition, primary screen (AID 1259343)
# Conditions: inhibition: at 10 µM, stronger effect = higher value; outcome: 10 uM
row,Compound,inhibition
1,CC(C)(C)c1cc2nc(C(=O)O)cc(-c3ccccc3Cl)n2n1,58.8% (active)
2,Cc1cccc(C(=O)Nc2cc(C3CC3)nn2-c2nc(C)cc(=O)[nH]2)c1,100% (active)
3,CC1CCCCC1NC(=O)Cn1ccc(C(F)(F)F)n1 (centres undefined),94.9% (active)
4,CCC(=O)NC(=S)Nc1ccc(C(=O)NC(C)(C)C)cc1,37.3% (inactive)
5,CCCN(CC1CC1)c1oc(-c2ccc(F)cc2)nc1C#N,12.7% (inactive)
6,CC(C)CC(N)c1csc(Nc2ccc(C(F)(F)F)cn2)n1 (centres undefined),91.8% (active)
7,CC(C)(C)c1cc(=O)n2[nH]cc(-c3ccc(Cl)cc3)c2n1,32.1% (inactive)
8,O=C(c1cnn2ccccc12)N1CCCC(CCc2cccc(C(F)(F)F)c2)C1 (centres undefined),93.1% (active)
9,S=C(c1ccc(-c2ccc(Cl)c(Cl)c2)o1)N1CCOCC1,19.5% (inactive)
10,CC[C@@H](C(=O)[C@@H](C)[C@@H](O)[C@H](C)[C@@H]1O[C@@H]([C@@H](CC)C(=O)O)CC[C@@H]1C)[C@H]1OC2(C=C[C@@H](O)[C@]3(CC[C@@](C)([C@H]4CC[C@](O)(CC)[C@H](C)O4)O3)O2)[C@H](C)C[C@@H]1C (some centres undefined),100% (active)
11,OCCC#Cc1ccc(CN2CCCC(CO)(Cc3ccccc3)C2)cc1 (centres undefined),69.2% (active)
12,O=C(Nc1ccc(Oc2ccccc2)nc1)C1CCN(C(=O)[C@@H]2C[C@@H]3C=C[C@H]2C3)CC1,56.1% (active)
13,Cc1ccccc1C(=O)Nc1cc(-c2ccco2)nn1-c1nc(C)c(C)c(=O)[nH]1,-10.1% (inactive)
14,O=C(Nc1ccc(Cl)cc1)N1CCC1c1ccccc1F (centres undefined),-6.67% (inactive)
15,O=C(COc1ccccc1)NN=Cc1ccc(Br)cc1,89.4% (active)
16,CC(C)C(NC(=O)C1=Cc2ccccc2OC1)c1cccs1 (centres undefined),5.93% (inactive)
17,CC12CCC3C(=CCc4cc(O)ccc43)C1CCC2=O (centres undefined),43.2% (inactive)
18,FC(F)(F)c1cccc(N2CCC(N=Cc3ccccn3)=N2)c1,93.2% (active)
19,CCc1ccc(S(=O)(=O)NCCOc2ccc(-c3ccc(F)cc3)nn2)s1,92.4% (active)
20,FC(F)(F)c1cnc(NCc2ccc3c(c2)OCCO3)c(Cl)c1,25.7% (inactive)
21,Cc1cccc(-c2ccc(NC(=O)C3CCN(C(=O)CC4=CCCCC4)CC3)cc2)c1,90.9% (active)
22,O=S(=O)(Nc1nc2ccccc2s1)c1cccs1,-38.3% (inactive)

row,Compound,inhibition
1,COc1ccc(-n2nc3ccc(N)cc3n2)cc1,-45% (inactive)
2,CC1CCc2onc(C(=O)Nc3nc4ccccc4n3C)c2C1 (centres undefined),7% (inactive)
3,O=[N+]([O-])c1cccc(-c2n[nH]c(=S)o2)c1,91.4% (active)
4,c1ccc(-c2noc(CN3CCCC(c4ccccc4)C3)n2)cc1 (centres undefined),inactive
5,O=c1c2c3c(sc2ncn1Cc1cccc2ccccc12)CCCC3,21.4% (inactive)
6,Cc1cc(=O)[nH]c(-n2nc(C3CC3)cc2NC(=O)c2ccc(C(F)(F)F)cc2)n1,99.9% (active)
7,Cc1ccc(CSc2nc(CC(=O)NC3CCCC3)cs2)cc1,3.98% (inactive)
8,Fc1ccc(F)c(-c2csc(Nc3ccc4c(c3)OCCO4)n2)c1,22.8% (inactive)
9,Cc1cc(C(=O)Nc2ccc3c(c2)OC2(CCCC2)O3)c(C)o1,56% (active)
10,O=C(NCCCCCC(=O)N1CCC(c2ccccc2)CC1)OCc1ccccc1,70.8% (active)
11,Cn1c(=NC(=O)c2ccc3ccccc3n2)sc2ccccc21,45.5% (inactive)
12,Cc1ccc2ncn(Cc3nc(-c4ccc(C)c(F)c4)no3)c(=O)c2c1,-6.02% (inactive)
13,C=CCNC(=O)CSc1nnc(-c2cccs2)o1,99.4% (active)
14,Cn1ccc(CC(=O)N2CCCC(C(=O)Nc3ccc(-c4ccco4)cc3)C2)c1 (centres undefined),84.1% (active)
15,O=C(OC(C(=O)Nc1cc(Cl)cc(Cl)c1)c1ccccc1)C1=COCCO1 (centres undefined),78.7% (active)
16,Cc1cc(NC(=O)CNCCN2CCCOC2=O)ccc1Cl,77.5% (active)
17,CC1(C(=O)Nc2ccc(F)c(-n3cccc3)c2)CCOCC1,49.2% (inactive)
18,O=C(Nc1ncc(Cc2ccccc2Cl)s1)c1cnccn1,92.8% (active)
19,COc1cccc(C(=O)Oc2ccc(C(=O)COC(=O)C3CC(=O)N(C4CCCCC4)C3)cc2)c1 (centres undefined),-11.2% (inactive)
20,O=[N+]([O-])c1cccc2nsnc12,-16% (inactive)
21,CC(C)(C)c1csc(NC(=O)CC2OCCc3ccsc32)n1 (centres undefined),22.8% (inactive)
22,CCC1CCCCN1C(=O)c1ccc(-c2cccc(Cl)c2)s1 (centres undefined),81.8% (active)

row,Compound,inhibition
1,Fc1ccccc1-c1nnc(SCc2cccc3ccccc23)o1,85.9% (active)
2,Cc1cc(C(O)c2ncc(-c3ccc(Cl)cc3)[nH]2)ccc1F (centres undefined),84.8% (active)
3,Cc1ccc(CSc2nc(CC(=O)NCc3ccccc3)cs2)cc1,62.1% (active)
4,O=C(NCc1cccnc1-n1cccn1)C1CCCN(Cc2cccnc2)C1 (centres undefined),-13.9% (inactive)
5,CCOc1cc(C=Nn2c(C)csc2=NC(C)C)ccc1O,18.4% (inactive)
6,COc1ccc(CCC(=O)NNc2cccc(Cl)c2)cc1Br,98.9% (active)
7,O=C(NC(=S)Nc1ccc(N2CCN(C(=O)c3ccccc3)CC2)cc1)c1ccco1,99.1% (active)
8,Nc1ccc(Oc2cc(N)cc(Oc3ccccc3)c2)cc1,-36.6% (inactive)
9,CCn1cnnc1CN(C)c1ccc(-c2nc(-c3ccccc3F)no2)cn1,7.76% (inactive)
10,O=S(=O)(Nc1ccc(N2CCCC2)c(F)c1)c1cc(F)cc(F)c1,56.4% (active)
11,Cc1ccccc1OCC(=O)N1CCOC(COCc2ccccc2F)C1 (centres undefined),72.4% (active)
12,O=C(Nc1ccc(Oc2ccccc2)nc1)C1CCN(C(=O)c2ccco2)CC1,90.5% (active)
13,Cc1nc(NCCNC(=O)Nc2ccc(F)c(Cl)c2)cc(N2CCCC2)n1,58.8% (active)
14,COc1ccc(C2CC(=O)C3=C(C2)NC(C)=C(C#N)C3c2ccc(Cl)c(Cl)c2)cc1 (centres undefined),-9.69% (inactive)
15,CCc1sc(-c2nnc(CSc3nnc(-c4ccco4)o3)o2)cc1C,-15.2% (inactive)
16,Cc1c(C(=O)OCC(C)C)[nH]c2c1C(=O)CCC2,60.5% (active)
17,O=C(Nc1nc2c(Br)cccc2s1)Nc1c(F)cccc1F,28.4% (inactive)
18,Cc1ccc(NCc2nsc(N(C)C)n2)c(F)c1,51% (active)
19,CCCCc1oc2ccccc2c1C(=O)c1cc(I)c(OCCN(CC)CC)c(I)c1,77% (active)
20,CN(Cc1ccoc1)C(=O)c1cn(CC2CCCCC2)nn1,26.8% (inactive)
